Hits are enriched below; roughly 2.2% of the tested compounds scored in any of these assays.
MITF TRPM1 inh – inhibitors of MITF-dependent TRPM1 promoter reporter, primary screen, cell-based, SK-MEL-5, single point, luciferase. SK-MEL-5 TRPM1 promoter luciferase, 24 h. inhibition, % at 12.5 µM. hit rate 0.83% among 330,000;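 active means mean inhibition across replicates of 60% or more, whatever share of single replicates reaches that level; inconclusive means some that reach 60%, reason not given; inactive means mean inhibition across replicates below 60%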
PAX8 reporter – inhibitors of PAX8-driven TPO luciferase reporter, primary screen, RMG-I cells, single concentration | SteadyGlo, 24 h | inhibition, % at 12.6 µM | hit rate 1.2% among 360,000 | AID 652154, 2013;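 active means mean replicate inhibition at least 60% with every replicate also reaching 60%; inconclusive means only one of the two criteria is met; inactive means mean below 60% and not all replicates reaching 60%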;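 further: luciferase light reporting Pax8 driven TPO promoter activity; plate controls were median of neutral control wells for no effect and mitoxantrone controls for full effect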
LGR2 inh – inhibitors of bursicon-induced LGR2 CRE-luciferase signal, primary screen, cell-based, HEK293, CRE-luciferase reporter, bursicon stimulation; Drosophila bursicon receptor LGR2 (rickets); bursicon-stimulated, 4 h; inhibition, % at 9.99 µM; hit rate 0.35% among 380,000;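 active means drop in luminescence signal, shown as inhibition above about 50% in the replicate tests, limit read from the data, passing the limit was not always enough; inconclusive means probably only some replicates passing the limit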;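 further: agonist challenge used bursicon conditioned medium at about half maximal strength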
EWS-Fli inh – EWS/Fli-driven NR0B1 reporter inhibitors, primary screen, A673 cells, NR0B1 luciferase, luminescence, MLPCN library. viability-normalised. inhibition, % at 12.6 µM. hit rate 0.67% among 350,000;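 active means mean inhibition of at least 50% after viability correction, with every replicate also passing that limit; inconclusive means mean reaches 50% but only one of two replicates passes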;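 further: firefly luciferase signal divided by Alamar Blue viability fluorescence both relative to DMSO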
PGC1a acetyl inh – inhibitors of PGC1a acetylation signal, primary screen, cell-based, U2OS, AlphaScreen, inhibitor mode | AlphaScreen anti-acetyl-lysine; with virally co-expressed GCN5 acetyltransferase | hit rate 0.17% among 350,000 | inhibition, % at 15.6 µM;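 active means every replicate shows inhibition of at least 40%; inconclusive means mean inhibition at least 40% but some replicate below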;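 further: 0% = neutral control wells and 100% = positive control wells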
LMP1 NFkB inh – EBV LMP1-driven NF-kappaB luciferase reporter inhibitors, primary screen, cell-based, luminescence, single point | inhibition, % at 12.5 µM | LMP1-induced NF-kappaB luciferase reporter cells | hit rate 0.69% among 350,000; in the data active means inhibition above about 41%; inconclusive means no clear call, values can overlap the other calls;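 further: 0% = neutral control wells and 100% = reference inhibitor control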
The depositor's hits bear a star.

For O=C(C1CCN(S(=O)(=O)c2cccnc2)CC1)N1CCN(c2ccc(Cl)cc2)CC1 the results were MITF TRPM1 inh 12, PAX8 reporter 67*, LGR2 inh 11, EWS-Fli inh 6 and LMP1 NFkB inh 26.
For Cn1c2ccc(F)cc2c2ncn(Cc3ccccn3)c(=O)c21 the results were MITF TRPM1 inh -1, PAX8 reporter 2, EWS-Fli inh 0, PGC1a acetyl inh 1 and LMP1 NFkB inh -2.
Screening CN1C(=O)c2cc(NC(=O)c3ccc(F)cc3)ccc2OC[C@@H]2O[C@H](CC(=O)NCC3CC3)CC[C@@H]21 returned PAX8 reporter 11, LGR2 inh -2, EWS-Fli inh -2 and PGC1a acetyl inh 1.
Screening Cc1cc(N)c2cc(NC(=O)/C=C/c3ccccc3Cl)ccc2n1 returned MITF TRPM1 inh 100*, PGC1a acetyl inh 80* and LMP1 NFkB inh 3.
For Cc1ccc(C(=O)O/N=C(\N)c2nonc2N)cc1 the results were MITF TRPM1 inh -25, PAX8 reporter -26, LGR2 inh 78*, EWS-Fli inh -25, PGC1a acetyl inh -3 and LMP1 NFkB inh -25.
For O=C(CCCN1C(=O)/C(=C/c2cccs2)SC1=S)Nc1cccc(O)c1 the results were MITF TRPM1 inh -5, PAX8 reporter 67*, LGR2 inh -1, EWS-Fli inh 12, PGC1a acetyl inh -6 and LMP1 NFkB inh 5.
Screening O=C(Nc1ccc(C(F)(F)F)cc1)Nc1ccc2c(c1)[C@@H]1C[C@H](CC(=O)N3CCc4ccccc4C3)O[C@H](CO)[C@@H]1O2 returned PAX8 reporter 109*, LGR2 inh 12, EWS-Fli inh 27 and PGC1a acetyl inh -12.
Screening COc1ccc(S(=O)(=O)Nc2cccc(-c3ccc4nncn4n3)c2)cc1 returned MITF TRPM1 inh 24, PAX8 reporter 41, LGR2 inh 9, EWS-Fli inh 64* and LMP1 NFkB inh 8.
For COc1cccc(S(=O)(=O)Nc2ccc3c(c2)[C@@H]2C[C@H](CC(=O)NCc4ccc(Cl)cc4)O[C@H](CO)[C@@H]2O3)c1 the results were PAX8 reporter 18, LGR2 inh 9, EWS-Fli inh 9 and PGC1a acetyl inh -7.
Screening C[C@H](CO)N1C[C@H](C)[C@H](CN(C)C(=O)Nc2ccc(F)cc2)OCCCC[C@H](C)Oc2ccc(NC(=O)Nc3ccc(F)cc3)cc2C1=O returned PAX8 reporter 19, LGR2 inh 53*, EWS-Fli inh -7 and PGC1a acetyl inh 0.
For C[C@@H]1CN([C@@H](C)CO)C(=O)c2c(c3ccccc3n2C)-c2ccccc2CO[C@@H]1CN(C)Cc1ccc(-c2ccccc2)cc1 the results were PAX8 reporter 63*, LGR2 inh 6 and EWS-Fli inh 7.
Screening CC=Cc1ccc2n(c1=O)C[C@H]1[C@H](CO)[C@@H](C(=O)NCCc3cn(C)cn3)N(C(=O)C3CCC3)[C@@H]21 (mixture of isomers) returned LGR2 inh -7 and EWS-Fli inh 4.
`O=C(Nc1ccc(NC(=O)c2ccco2)nc1)c1ccco1` gave MITF TRPM1 inh 5, PAX8 reporter -7, LGR2 inh 60*, EWS-Fli inh 40 and LMP1 NFkB inh 45*.
`C[C@@H]1CN([C@@H](C)CO)C(=O)Cc2cc(NC(=O)Nc3ccc(F)cc3)ccc2O[C@@H]1CN(C)CC1CCCCC1` gave PAX8 reporter 1, LGR2 inh 2 and EWS-Fli inh 45.
Screening O=C(/C=C/c1ccco1)Nc1nc(-c2ccccc2)cs1 returned MITF TRPM1 inh -51, PAX8 reporter 98*, LGR2 inh -18, EWS-Fli inh -111 and LMP1 NFkB inh -23.
Screening C[C@@H]1CCCCO[C@@H](CN(C)C(=O)Nc2cccc3ccccc23)[C@H](C)CN([C@@H](C)CO)C(=O)c2cc(NC(=O)Nc3ccc(F)cc3)ccc2O1 returned PAX8 reporter -15, LGR2 inh 5, EWS-Fli inh -3 and PGC1a acetyl inh -6.
O=C(Nc1ccc(C(F)(F)F)cc1)Nc1ccc2c(c1)[C@@H]1C[C@@H](CC(=O)N3CCc4ccccc4C3)O[C@H](CO)[C@@H]1O2 was read as PAX8 reporter 76*, LGR2 inh 4, EWS-Fli inh 0 and PGC1a acetyl inh -11.
Screening CC(O)c1nc2ccccc2n1C/C=C/c1ccccc1 (configuration not stated) returned MITF TRPM1 inh 8 and LMP1 NFkB inh -5.
O=C1CN(S(=O)(=O)c2ccccc2)C[C@H]2[C@@H](c3ccc(Br)cc3)[C@H](CO)N12 was read as PAX8 reporter -20, LGR2 inh 12, EWS-Fli inh -1 and PGC1a acetyl inh 13.
Screening O=C(Nc1cccc(S(=O)(=O)NCc2ccco2)c1)c1cc(-c2ccc(F)cc2)nc2ccccc12 returned MITF TRPM1 inh 2, PAX8 reporter 10, LGR2 inh 9, EWS-Fli inh -8, PGC1a acetyl inh -21 and LMP1 NFkB inh -5.
For C[C@@H]1CN([C@H](C)CO)S(=O)(=O)c2ccc(C#Cc3ccc(F)cc3)cc2O[C@H]1CN(C)C(=O)CN(C)C the results were LGR2 inh 9, EWS-Fli inh 73* and PGC1a acetyl inh -21.
Screening Nc1ccc(S(=O)(=O)Nc2cnc3c(Cl)cccc3n2)cc1 returned MITF TRPM1 inh -3, PAX8 reporter 80*, LGR2 inh -27, EWS-Fli inh -4 and LMP1 NFkB inh -97.
Screening CCSc1nc2ccccc2n1C(=O)/C=C\c1ccc(OC)c(OC)c1 returned MITF TRPM1 inh 69*, PAX8 reporter 70*, PGC1a acetyl inh -60 and LMP1 NFkB inh 68*.
O=C(CCCN1C(=O)/C(=C/c2ccccc2)SC1=S)Nc1cccc(O)c1 was read as MITF TRPM1 inh -9, PAX8 reporter 66*, LGR2 inh 7, EWS-Fli inh 4 and LMP1 NFkB inh 8.
For COCC(=O)Nc1ccc2c(c1)C(=O)N(C)C[C@@H](OC)[C@@H](C)CN(C(=O)c1ccccc1F)[C@@H](C)CO2 the results were PAX8 reporter 3, LGR2 inh -5, EWS-Fli inh 1 and PGC1a acetyl inh 7.
`C[C@H](CO)N1C[C@H](C)[C@H](CN(C)S(=O)(=O)c2ccc(C#N)cc2)Oc2ncc(C#Cc3ccc(C(F)(F)F)cc3)cc2C1=O` gave PAX8 reporter 74*, LGR2 inh 17 and PGC1a acetyl inh 11.
`O=C(Nc1ccccc1C(=O)Nc1nnc(C(F)(F)F)s1)c1ccccc1Cl` gave MITF TRPM1 inh 17, PAX8 reporter 63*, LGR2 inh 25, EWS-Fli inh 17 and LMP1 NFkB inh 37.
`COc1ccc2c3c(n(C)c2c1)[C@H](CO)N(C(=O)C1CCCCC1)CC31CCN(C)CC1` gave LGR2 inh -7, EWS-Fli inh -3 and PGC1a acetyl inh 3.

Screens as filed in PubChem BioAssay.
